# Experimental data as given in PMC5700166.
# Molecular target: T1, GST-Nv-NF-kB (Ser allele) (Nematostella vectensis, UniProt A7UNT2 2-411)
# T1 sequence: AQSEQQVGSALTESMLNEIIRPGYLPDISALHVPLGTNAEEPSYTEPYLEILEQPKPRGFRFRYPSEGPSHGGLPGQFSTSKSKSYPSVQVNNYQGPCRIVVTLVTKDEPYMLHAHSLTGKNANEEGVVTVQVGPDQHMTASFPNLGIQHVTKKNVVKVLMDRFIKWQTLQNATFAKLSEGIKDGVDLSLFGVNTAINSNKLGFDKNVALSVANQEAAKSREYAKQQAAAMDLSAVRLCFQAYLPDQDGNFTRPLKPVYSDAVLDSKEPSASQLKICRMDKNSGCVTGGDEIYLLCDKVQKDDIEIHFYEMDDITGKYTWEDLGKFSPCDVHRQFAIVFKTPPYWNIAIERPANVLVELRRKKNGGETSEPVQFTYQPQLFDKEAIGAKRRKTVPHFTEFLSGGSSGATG
# Test: protein-binding microarray (PBM); PBM: ~300 nM protein, 6 mM HEPES pH 7.8, 80 mM KCl, 0.5 mM EDTA, 0.5 mM EGTA, 6% glycerol, 35 ng/ul poly-dIdC, 1% milk, 1 h, room temperature; Ap Aiptasia and Nv Nematostella (sea anemones) / Co Capsaspora / Aq Amphimedon (sponge) / Dm Drosophila / Hu human; RHD is the Rel homology domain; high values mean tight binding
# Settings: dsDNA, one strand shown
row,Sequence,binding signal
1,CCGATTAACATCACAGTACCCCCTGATGTTAATCGGGTCTTGATTCGCTTGACGCTGCTG,3.98 z-score
2,CCGATTAACATCAAGGGAAACCCTGATGTTAATCGGGTCTTGATTCGCTTGACGCTGCTG,4.43 z-score
3,CCGATTAACATCAGGTCGGGAAATGATGTTAATCGGGTCTTGATTCGCTTGACGCTGCTG,2.31 z-score
4,CCGATTAACATCACCGCCCCCCCTGATGTTAATCGGGTCTTGATTCGCTTGACGCTGCTG,4.44 z-score
5,CCGATTAACATCAAGGTACCCCCTGATGTTAATCGGGTCTTGATTCGCTTGACGCTGCTG,3.84 z-score
6,CCGATTAACATCACATTTTCCCATGATGTTAATCGGGTCTTGATTCGCTTGACGCTGCTG,5.22 z-score
7,CCGATTAACATCAAAATTTCACCTGATGTTAATCGGGTCTTGATTCGCTTGACGCTGCTG,3.88 z-score
8,CCGATTAACATCACGGGACCCCCTGATGTTAATCGGGTCTTGATTCGCTTGACGCTGCTG,3.8 z-score
9,CCGATTAACATCACCCGTTTCCCTGATGTTAATCGGGTCTTGATTCGCTTGACGCTGCTG,4.29 z-score
10,CCGATTAACATCAAAAATTTACCTGATGTTAATCGGGTCTTGATTCGCTTGACGCTGCTG,6.08 z-score
11,CCGATTAACATCAGGTATTTTTATGATGTTAATCGGGTCTTGATTCGCTTGACGCTGCTG,3.43 z-score
12,CCGATTAACATCAGGGAATGCCATGATGTTAATCGGGTCTTGATTCGCTTGACGCTGCTG,2.41 z-score
13,CCGATTAACATCATTGGGAAAAATGATGTTAATCGGGTCTTGATTCGCTTGACGCTGCTG,3.58 z-score
14,CCGATTAACATCAGGGGGTTACATGATGTTAATCGGGTCTTGATTCGCTTGACGCTGCTG,4.94 z-score
15,CCGATTAACATCACCCCTCCCCCTGATGTTAATCGGGTCTTGATTCGCTTGACGCTGCTG,4.65 z-score
16,CCGATTAACATCAGGAATACCCCTGATGTTAATCGGGTCTTGATTCGCTTGACGCTGCTG,4.15 z-score
17,CCGATTAACATCAGGGATTCTCATGATGTTAATCGGGTCTTGATTCGCTTGACGCTGCTG,1.71 z-score
18,CCGATTAACATCACCCGCTTTATTGATGTTAATCGGGTCTTGATTCGCTTGACGCTGCTG,1.21 z-score
19,CCGATTAACATCAGGAAAAACCCTGATGTTAATCGGGTCTTGATTCGCTTGACGCTGCTG,3.96 z-score
20,CCGATTAACATCAAAAAACCGTTTGATGTTAATCGGGTCTTGATTCGCTTGACGCTGCTG,2.22 z-score

row,Sequence,binding signal
1,CCGATTAACATCACGGTTTTTCCTGATGTTAATCGGGTCTTGATTCGCTTGACGCTGCTG,1.21 z-score
2,CCGATTAACATCAGGGGGCATTATGATGTTAATCGGGTCTTGATTCGCTTGACGCTGCTG,3.29 z-score
3,CCGATTAACATCACGTCCCCCCCTGATGTTAATCGGGTCTTGATTCGCTTGACGCTGCTG,4.17 z-score
4,CCGATTAACATCAAAATCTTCCCTGATGTTAATCGGGTCTTGATTCGCTTGACGCTGCTG,6.32 z-score
5,CCGATTAACATCACTGTTTTCCCTGATGTTAATCGGGTCTTGATTCGCTTGACGCTGCTG,6.12 z-score
6,CCGATTAACATCAGGAGTTTCCCTGATGTTAATCGGGTCTTGATTCGCTTGACGCTGCTG,4.67 z-score
7,CCGATTAACATCAGGGGGTTAGATGATGTTAATCGGGTCTTGATTCGCTTGACGCTGCTG,3.46 z-score
8,CCGATTAACATCAGGAAAATACCTGATGTTAATCGGGTCTTGATTCGCTTGACGCTGCTG,3.24 z-score
9,CCGATTAACATCAGGCCATCCCCTGATGTTAATCGGGTCTTGATTCGCTTGACGCTGCTG,3.8 z-score
10,CCGATTAACATCACAGGGAAAAATGATGTTAATCGGGTCTTGATTCGCTTGACGCTGCTG,5.18 z-score
11,CCGATTAACATCAAAAAAAATCCTGATGTTAATCGGGTCTTGATTCGCTTGACGCTGCTG,1.23 z-score
12,CCGATTAACATCAGGGAATTAAATGATGTTAATCGGGTCTTGATTCGCTTGACGCTGCTG,3.98 z-score
13,CCGATTAACATCAGGGATATTTATGATGTTAATCGGGTCTTGATTCGCTTGACGCTGCTG,2.29 z-score
14,CCGATTAACATCACATGTTCCCCTGATGTTAATCGGGTCTTGATTCGCTTGACGCTGCTG,6.15 z-score
15,CCGATTAACATCAACCCCCGGCTTGATGTTAATCGGGTCTTGATTCGCTTGACGCTGCTG,2.23 z-score
16,CCGATTAACATCAGGGGAAGGACTGATGTTAATCGGGTCTTGATTCGCTTGACGCTGCTG,5.04 z-score
17,CCGATTAACATCAGGGGTAGGTTTGATGTTAATCGGGTCTTGATTCGCTTGACGCTGCTG,1.33 z-score
18,CCGATTAACATCAAGAAATTACCTGATGTTAATCGGGTCTTGATTCGCTTGACGCTGCTG,5.68 z-score
19,CCGATTAACATCAGGACAGTCCCTGATGTTAATCGGGTCTTGATTCGCTTGACGCTGCTG,2.87 z-score

# Molecular target: GST-Hu-p50 (Homo sapiens, UniProt P19838 7-356)
# Sequence (P19838 7-356): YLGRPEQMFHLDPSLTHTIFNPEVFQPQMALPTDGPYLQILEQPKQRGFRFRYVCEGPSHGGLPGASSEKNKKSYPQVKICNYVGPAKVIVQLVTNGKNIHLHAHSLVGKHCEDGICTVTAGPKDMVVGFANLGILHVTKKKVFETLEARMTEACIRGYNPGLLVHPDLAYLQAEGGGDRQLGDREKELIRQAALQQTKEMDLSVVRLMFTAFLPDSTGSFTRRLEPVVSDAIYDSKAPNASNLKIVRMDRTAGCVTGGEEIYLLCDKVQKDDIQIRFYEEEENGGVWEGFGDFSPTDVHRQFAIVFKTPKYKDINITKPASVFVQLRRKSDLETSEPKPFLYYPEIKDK
# Test: as above
# Settings: dsDNA, one strand shown
row,Sequence,binding signal
1,CCGATTAACATCACAGTACCCCCTGATGTTAATCGGGTCTTGATTCGCTTGACGCTGCTG,3.45 z-score
2,CCGATTAACATCAAGGGAAACCCTGATGTTAATCGGGTCTTGATTCGCTTGACGCTGCTG,2.93 z-score
3,CCGATTAACATCAGGTCGGGAAATGATGTTAATCGGGTCTTGATTCGCTTGACGCTGCTG,1.27 z-score
4,CCGATTAACATCACCGCCCCCCCTGATGTTAATCGGGTCTTGATTCGCTTGACGCTGCTG,4.53 z-score
5,CCGATTAACATCAAGGTACCCCCTGATGTTAATCGGGTCTTGATTCGCTTGACGCTGCTG,3.34 z-score
6,CCGATTAACATCACATTTTCCCATGATGTTAATCGGGTCTTGATTCGCTTGACGCTGCTG,3.45 z-score
7,CCGATTAACATCAAAATTTCACCTGATGTTAATCGGGTCTTGATTCGCTTGACGCTGCTG,3.28 z-score
8,CCGATTAACATCACGGGACCCCCTGATGTTAATCGGGTCTTGATTCGCTTGACGCTGCTG,3.54 z-score
9,CCGATTAACATCACCCGTTTCCCTGATGTTAATCGGGTCTTGATTCGCTTGACGCTGCTG,2.75 z-score
10,CCGATTAACATCAAAAATTTACCTGATGTTAATCGGGTCTTGATTCGCTTGACGCTGCTG,3.82 z-score
11,CCGATTAACATCAGGTATTTTTATGATGTTAATCGGGTCTTGATTCGCTTGACGCTGCTG,3.11 z-score
12,CCGATTAACATCAGGGAATGCCATGATGTTAATCGGGTCTTGATTCGCTTGACGCTGCTG,1.54 z-score
13,CCGATTAACATCATTGGGAAAAATGATGTTAATCGGGTCTTGATTCGCTTGACGCTGCTG,2.4 z-score
14,CCGATTAACATCAGGGGGTTACATGATGTTAATCGGGTCTTGATTCGCTTGACGCTGCTG,5.16 z-score
15,CCGATTAACATCACCCCTCCCCCTGATGTTAATCGGGTCTTGATTCGCTTGACGCTGCTG,4.06 z-score
16,CCGATTAACATCAGGAATACCCCTGATGTTAATCGGGTCTTGATTCGCTTGACGCTGCTG,5.04 z-score
17,CCGATTAACATCAGGGATTCTCATGATGTTAATCGGGTCTTGATTCGCTTGACGCTGCTG,1.91 z-score
18,CCGATTAACATCACCCGCTTTATTGATGTTAATCGGGTCTTGATTCGCTTGACGCTGCTG,1.46 z-score
19,CCGATTAACATCAGGAAAAACCCTGATGTTAATCGGGTCTTGATTCGCTTGACGCTGCTG,4.56 z-score
20,CCGATTAACATCAAAAAACCGTTTGATGTTAATCGGGTCTTGATTCGCTTGACGCTGCTG,1.52 z-score

row,Sequence,binding signal
1,CCGATTAACATCACGGTTTTTCCTGATGTTAATCGGGTCTTGATTCGCTTGACGCTGCTG,1.62 z-score
2,CCGATTAACATCAGGGGGCATTATGATGTTAATCGGGTCTTGATTCGCTTGACGCTGCTG,4.09 z-score
3,CCGATTAACATCACGTCCCCCCCTGATGTTAATCGGGTCTTGATTCGCTTGACGCTGCTG,3.7 z-score
4,CCGATTAACATCAAAATCTTCCCTGATGTTAATCGGGTCTTGATTCGCTTGACGCTGCTG,3.8 z-score
5,CCGATTAACATCACTGTTTTCCCTGATGTTAATCGGGTCTTGATTCGCTTGACGCTGCTG,3.14 z-score
6,CCGATTAACATCAGGAGTTTCCCTGATGTTAATCGGGTCTTGATTCGCTTGACGCTGCTG,4.81 z-score
7,CCGATTAACATCAGGGGGTTAGATGATGTTAATCGGGTCTTGATTCGCTTGACGCTGCTG,3.95 z-score
8,CCGATTAACATCAGGAAAATACCTGATGTTAATCGGGTCTTGATTCGCTTGACGCTGCTG,3.12 z-score
9,CCGATTAACATCAGGCCATCCCCTGATGTTAATCGGGTCTTGATTCGCTTGACGCTGCTG,3.33 z-score
10,CCGATTAACATCACAGGGAAAAATGATGTTAATCGGGTCTTGATTCGCTTGACGCTGCTG,3.13 z-score
11,CCGATTAACATCAAAAAAAATCCTGATGTTAATCGGGTCTTGATTCGCTTGACGCTGCTG,1.51 z-score
12,CCGATTAACATCAGGGAATTAAATGATGTTAATCGGGTCTTGATTCGCTTGACGCTGCTG,2.43 z-score
13,CCGATTAACATCAGGGATATTTATGATGTTAATCGGGTCTTGATTCGCTTGACGCTGCTG,2.35 z-score
14,CCGATTAACATCACATGTTCCCCTGATGTTAATCGGGTCTTGATTCGCTTGACGCTGCTG,3.07 z-score
15,CCGATTAACATCAACCCCCGGCTTGATGTTAATCGGGTCTTGATTCGCTTGACGCTGCTG,3.29 z-score
16,CCGATTAACATCAGGGGAAGGACTGATGTTAATCGGGTCTTGATTCGCTTGACGCTGCTG,3.89 z-score
17,CCGATTAACATCAGGGGTAGGTTTGATGTTAATCGGGTCTTGATTCGCTTGACGCTGCTG,1.07 z-score
18,CCGATTAACATCAAGAAATTACCTGATGTTAATCGGGTCTTGATTCGCTTGACGCTGCTG,3.38 z-score
19,CCGATTAACATCAGGACAGTCCCTGATGTTAATCGGGTCTTGATTCGCTTGACGCTGCTG,4.04 z-score
